Test results reported in PubChem BioAssay (NCI).
This is part of a sample that, as a whole, favours compounds with a hit. Of some 79,000 tested, about 15% had one in any assay. A number with no mark means an inactive call. Active and inactive are the calls of the source. Rule as the data show it: active = growth inhibition above about 70%; inactive = the rest. Where a SMILES comes first, the peptide text is derived from it. [ ]: non-standard residue; d: D form. The star is where a group is joined. ξ: configuration not given here. ξNMe2Val = CC(C)C(C(=O)*)N(C)C; NMeV = CN[CH](C(=O)O)C(C)C; NHBn = c1ccc(CN*)cc1

Experiments:
[1] = NCI Yeast Anticancer Drug Screen. Data for the rad50 strain (AID 155);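 also: 0% = growth of vehicle-only cultures of the same strain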; conditions: S. cerevisiae rad50 strain growth inhibition; at 50.0 µM; stronger effect = higher value
Summary of the method: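 Yeast carrying a defined DNA repair defect were exposed to test compounds, and growth was compared with vehicle-treated controls to give percent inhibition.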

[2] = NCI Yeast Anticancer Drug Screen. Data for the mec2-1 strain (AID 157); conditions: S. cerevisiae mec2-1 strain, at 50.0 µM, stronger effect = higher value
Summary of the method: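 Using mec2-1 yeast: add compound, measure growth, express inhibition versus vehicle-treated cultures.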

[3] = NCI Yeast Anticancer Drug Screen. Data for the sgs1 mgt1 strain (AID 161);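 also: 0% = growth of cultures given vehicle only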; conditions: S. cerevisiae sgs1 mgt1 strain, at 50.0 µM, stronger effect = higher value
Summary of the method: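 Yeast cells carrying a defined DNA-repair defect were exposed to test compounds. Growth inhibition was measured relative to vehicle-treated controls.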

[4] = NCI Yeast Anticancer Drug Screen. Data for the cln2 rad14 strain (AID 165);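 also: 0% = growth equal to vehicle treated cultures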; conditions: S. cerevisiae cln2 rad14 strain, at 50.0 µM, stronger effect = higher value
Summary of the method: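 Yeast strain cln2 rad14, bearing defects in cell cycle control and DNA repair, serves as the test system; values reflect growth inhibition compared with vehicle.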

[5] = NCI Yeast Anticancer Drug Screen. Data for the bub3 strain (AID 167); conditions: S. cerevisiae bub3 mutant strain, at 50.0 µM, stronger effect = higher value
Summary of the method: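 Compounds were applied to a genetically altered yeast strain carrying a cell-cycle control defect. Growth inhibition was scored against vehicle-treated controls.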

[6] = NCI Yeast Anticancer Drug Screen. Data for the mlh1 rad18 strain (AID 175); conditions: S. cerevisiae mlh1 rad18 strain growth inhibition; at 50.0 µM; stronger effect = higher value
Summary of the method: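 Steps: expose repair-defective yeast to compound; measure growth; express inhibition against vehicle-treated controls.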

Structure (SMILES)	growth inhibition [1]	growth inhibition [2]	growth inhibition [3]	growth inhibition [4]	growth inhibition [5]	growth inhibition [6]
CCOC(=O)C(CC(C)C)NC(=O)C(N)Cc1ccc(N(CCCl)CCCl)cc1 (stereo unspecified)	-2.4%	-8.9%	-27.1%	-17.6%	-30.1%	
COc1ccc(CCNC2CC3CCC2(C)C3(C)C)cc1OC (stereo unspecified)	15.6%	12.8%	11.5%	-22.3%	8.75%	24.9%
O=C(Cc1ccccc1)Oc1ccc2c(-c3ccccc3)c(C(=O)Nc3ccc(Cl)cc3)c(=O)oc2c1	6.75%	5.2%	2.2%	2.6%	-23.4%	12.8%
[C-]#[N+]C1CCCCC1.[C-]#[N+]C1CCCCC1.[Ni].[S-]c1ccccc1.[S-]c1ccccc1	37.5%	16%	40.4%	20.1%	3.5%	36.6%
CC12CCC3C(CCC4(O)C=CCCC34C=O)C1(O)CC(O)C2c1ccc(=O)oc1 (stereo unspecified)	-28.1%	-46.9%	-12.7%	-15.8%	-53.9%	-16.2%
O=C(O)c1ccc([As](=O)(O)O)cc1	-16.6%	4.3%	17.3%	-35.2%	-18.8%	
C/C(=N\N=C(\[Se])N(C)C)c1ccccn1	86.9% (active)	89.9% (active)	89.7% (active)	89.3% (active)	87.1% (active)	
CCC1(OC(=O)CNC)C(=O)OCc2c1cc1n(c2=O)Cc2cc3ccccc3nc2-1 (stereo unspecified)	78.7% (active)	83.7% (active)	76.3% (active)	60.2%	72% (active)	
Fc1ccc(C2(N3CCC4(CC3)OCCO4)CCCCC2)cc1	-8.05%	9%	14.1%	-15.5%	0.1%	
Oc1ccc(Cc2ccc(O)cc2)cc1	-0.2%	-3.4%	-0.3%	-16.3%	-3.1%	
COCCOC(=O)CCl	-4.35%	0.4%	10.9%	0.45%	-0.7%	25.5%
Cc1cc(NC(=O)CCc2ccc(N3C(N)=NC(N)=NC3(C)C)cc2Cl)ccc1S(=O)(=O)F	72.5% (active)	94.1% (active)	94.7% (active)	4.55%	54%	83.3% (active)
CC1=NN(c2cccc(S(=O)(=O)O)c2)C(=O)C1N=Nc1cc(Cl)cc(S(=O)(=O)O)c1O.O.[Cr] (stereo unspecified)	-19.4%	-25.1%	3.1%	-0.7%	8.35%	9.35%
CNC(=O)c1cc(N(CCCl)CCCl)c([N+](=O)[O-])cc1[N+](=O)[O-]	-3.15%	-17.5%	-6.05%	10%	-3.15%	19.4%
NC(N)=NCCN=C(N)N	-2.7%	-30.1%	-29.6%	-24.1%	-53.2%	-9.15%
CCC[CH2][Sn]([I])([CH2]I)[CH2]CCC	98.5% (active)	99.1% (active)	99% (active)	98.6% (active)	98.8% (active)	
CN1CC=C(OP(=O)(NCc2ccccc2)N(CCCl)CCCl)CC1 (stereo unspecified)	-6.25%	-12.8%	0.9%	-3.1%	-17.4%	-34%
c1ccc(N2CCNCC2)nc1	-6.4%	-4.3%	9.2%	6.9%	8.25%	
CC1(CCN)COC(c2ccccc2)(c2ccccc2)OC1 (tested in a mixture with another compound)	20.1%	4.15%	-0.7%	31.4%	10.2%	
O=C(CN1CCCCC1)c1ccc(Br)cc1	15.7%	6.1%	9.4%	-20.9%	-12.4%	9.55%
OC1=C2CCCCCC2=[N+]2CCCCC2C1 (stereo unspecified)	19.1%	33.6%	52.5%	-1.6%	32.2%	
COC(=O)C1C(c2ccc(-c3ccccc3)cc2)N1C1CCCCC1 (stereo unspecified)	7.7%	19.8%	2.9%	-2.05%	-4%	1.85%
CCN1C(=O)C(=C/C=C/c2ccc(OC)cc2)C(=O)N(CC)C1=S	37.4%	10.8%	46.4%	11.8%	13.8%	36.7%
COc1ccc2nc3cc(Cl)ccc3c(NCCCN(CCCl)CCCl)c2c1	51%	19.2%	37.2%	34.2%	7.6%	

Structure (SMILES)	growth inhibition [1]	growth inhibition [2]	growth inhibition [3]	growth inhibition [4]	growth inhibition [5]	growth inhibition [6]
CCOC(=O)/C(=C\c1cccc(F)c1)[Se]c1ccccc1	29.4%	7.15%	21.9%	8.3%	46.8%	36.6%
CNC(=O)Oc1ccc2c(C)cc(=O)oc2c1	21.1%	0.2%	4.55%	-27%	17.2%	15.3%
CC1(c2ccccc2)CCC(=O)NC1=O (stereo unspecified)	7.2%	19.6%	14.6%	32.5%	7.85%	38.6%
CC(C)C(NC(=O)C(C(C)C)N(C)C)C(=O)N(C)C(C(=O)N1CCCC1C(=O)N1CCCC1C(=O)NCc1ccccc1)C(C)C (stereo unspecified) (ξNMe2Val-V[NMeV]PP-NHBn; configuration not given here)	-18.3%	-17.7%	-22.9%	12%	3.55%	-47%
CCOP(=O)(OCC)C(C#N)Cc1ccco1 (stereo unspecified)	-19.2%	-23.9%	-14.1%	-9.4%	-4.1%	1.9%
S=C(Nc1ccccc1)Nc1ccc(N(CCCl)CCCl)cc1	17.6%	0%	12.6%	-40.8%	10.1%	21.7%
CSC(SC)P(=O)(Oc1ccccc1)Oc1ccccc1	-10.4%	2.85%	1.4%	4.45%	8.7%	10.6%
CCOP(=O)(OCC)C1CC(C(C)C)CC=C1C (stereo unspecified)	5.4%	-8.95%	-2.15%	1.25%	3.75%	15.1%
C=CCCOC(=O)CO[N+](=O)[O-]	6.8%	-0.7%	5.35%	8.8%	-4.25%	4.1%
CC1=CC(=O)C=CC1=Nc1ccc(N(CCCl)CCCl)cc1	22.4%	11.2%	6.65%	2.95%	-1.45%	-5.25%
Oc1cc(Cl)c(O)c(Cl)c1	2.9%	-2.05%	4.15%	-37.9%	-20.2%	-7.55%
O=C([O-])CN(CCN(CC(=O)[O-])CC(=O)O)CC(=O)O.[Fe+5].[Na+]	-12.6%	-13.3%	0.35%	-35.8%	-2.85%	-8.4%
NC(=S)N=C(N)N	11.8%	-3.55%	-6.25%	-10.4%	8.4%	9.85%
CCCCOS(C)(=O)=O	19.6%	-13.8%	22.4%	5.8%	21.4%	29.4%
O=NN(O)c1ccccc1.O=NN(O)c1ccccc1.[Mn+2]	4.85%	0.15%	13.1%	-46.5%	-4.3%	3.85%
Cc1ccc(O)c(CN2CCN(Cc3cc(C)ccc3O)CC2)c1	3.1%	15.8%	13.2%	-2.15%	14.4%	7.8%
O=[N+]([O-])c1ccc(SCl)c([N+](=O)[O-])c1	31.9%	11.1%	18.8%	14.6%	31.9%	17.9%
CC(C)[N+](C)(CCC(C(=O)N(C)C)(c1ccccc1)c1ccccc1)C(C)C	18.6%	-1.55%	4.7%	13.3%	-16%	24.4%
O=[N+]([O-])c1cc(-c2ccc([As](=O)(O)O)cc2)ccc1[As](=O)(O)O	2.5%	4.4%	-40%	9.5%	-22%	-4.15%
O.O.[NH-]C1(C(=O)O)CCCC1.[NH-]C1(C(=O)O)CCCC1.[Ni+2]	-12%	-15.9%	-16.6%	19.4%	-48.9%	-17.4%
CCN1CCC2(CC1)COCc1ccccc12	18.3%	7.8%	16.4%	4.15%	3.15%	29.6%
CC(C)N1CCc2cc3c(cc2C1)OCO3	9.8%	11.1%	1.3%	1.25%	-17.5%	23%
CC[N+](C)(CC)CCC(C(=O)NC)(c1ccccc1)c1ccccc1	-2.45%	-1.35%	-22.8%	-34.6%	0.05%	-19.1%
